Among the data in PubChem BioAssay AID758 (NMMLSC, 2007) are GTP binding activity (percent of control) values, retold here.

The whole screen tested about 190,000 compounds, of which about 110 (0.058%) were called active. Roughly 2% stayed inconclusive and do not appear here. This is one part of a sample in which actives are shown more often than they occur. Unmarked numbers belong to inactive results.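 How the source made its calls: active means fluorescent GTP binding to Rab7 beads changed by at least 20 points from the 100% baseline, either direction, mostly lower; inconclusive means compound itself probably fluorescent, or too few beads counted; inactive means the rest.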

The test system of the assay is Rab7 GTPase wild type (dog), Bodipy-FL-GTP binding. As to the kind of experiment: wildtype dog Rab7 nucleotide binding alteration – biochemical, multiplex bead flow cytometry, primary screen (AID 758).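 Further: median green fluorescence of bound Bodipy-FL-GTP per Rab7 bead population.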 As to conditions: GST-Rab7 beads, fluorescent GTP binding, at 10 µM, actives lie on both sides, untreated = 100%, excess cold GTP = 0%. On the technique in general: In flow cytometry, cells or beads pass a laser one at a time.
Regarding `O=C(O)CCCCOn1ccnc1`, the GTP binding activity (percent of control) was 97%.

As for `Cc1cc([N+](=O)[O-])ccc1NC(=O)c1ccc(NC(=O)C(C)C)cc1`, the GTP binding activity (percent of control) was 98%. The result for `COC(=O)c1ccc(CN2CCC(CO)(Cc3ccc(OC)cc3)CC2)cc1` reads 103%; that for `CCSC1=NCCN1S(=O)(=O)c1ccc(F)cc1`, 105%; that for `CCCNC(=O)c1c(Cl)cnn1-c1ccc(C)cc1`, 96%. Consider `CCN(CC)S(=O)(=O)c1ccc(OC(C)C)c(N)c1`, for which the GTP binding activity (percent of control) was 107%.

For the compound `CCOC(=O)C1(CC2CCCCO2)CCN(Cc2nc(-c3cccs3)oc2C)CC1` (stereo unspecified), the GTP binding activity (percent of control) was 99%. The result for `Cc1ccc(-c2cc(C(F)(F)F)n3ncc(C(=O)N4CCCCC4c4cccnc4)c3n2)cc1` (stereo unspecified) reads 97%; that for `CC(OC(=O)c1ccccc1OCc1ccc(Cl)cc1)C(N)=O` (stereo unspecified), 102%.

Regarding `C=CCn1nc(-c2ccccc2)c2c(C)onc2c1=O`, the GTP binding activity (percent of control) was 100%. Take `CCn1c(SCc2ccccc2)nc2c(c1=O)SCC2`: the GTP binding activity (percent of control) was 94%. Regarding `CC(C)CNC(=O)C(=O)NCc1ccccc1`, the GTP binding activity (percent of control) was 93%.

`CSc1ccc(CN2C(=O)NC3(CCCCCC3)C2=O)cc1`: the GTP binding activity (percent of control) was 97%. Turning to `CC(=O)NCC(=O)N1CCCC(C(=O)c2ccc3c4c(cccc24)CC3)C1` (stereo unspecified), the GTP binding activity (percent of control) is 98%. With `Cc1cccc(N2CCN(c3ccc(NC(=O)/C=C\C(=O)O)cc3)CC2)c1`, the GTP binding activity (percent of control) is 97%. Regarding `O=C(CO/N=C/c1ccccc1OC(F)F)NC1CCCC1`, the GTP binding activity (percent of control) was 103%. For `Cc1[nH]nc(SCC(=O)NCC(C)C)c1[N+](=O)[O-]`, the GTP binding activity (percent of control) is 96%. Take `COc1ccc2cc(CCl)c(Cl)nc2c1`: the GTP binding activity (percent of control) was 91%.

In the case of `C/C(CC(=O)Nc1cccc(C(F)(F)F)c1)=N\NC(=O)C(=O)NCC(C)C`, the GTP binding activity (percent of control) was 96%.

With `Cc1ccc(OCCCC(=O)NC(C)c2ccccc2)c(C)c1` (stereo unspecified), the GTP binding activity (percent of control) was 97%. In the case of `O=C(O)/C=C/C(=O)NNc1ccc([N+](=O)[O-])cc1` it was 96%; in that of `CC(C)N1CCC(N2CCN(Cc3cccnc3)CC2CCO)CC1` (stereo unspecified), 104%. The result for `CCOC(=O)c1ccc(NC(=O)c2cc(=O)[nH]c3ccccc23)cc1` reads 94%; that for `CCCN(CCC)CCCNC(=O)CNC(=O)c1nn(-c2ccc(OC)cc2)c(=O)c2ccccc12`, 95%; that for `CC(=O)NC(=S)NNC(=O)c1ccc(Br)cc1`, 108%.

Regarding `O=C(CS(=O)(=O)c1ccccc1)Nc1ccc(S(=O)(=O)Nc2ccccn2)cc1`, the GTP binding activity (percent of control) is 107%. With `CCCCC(CC)CNC(=O)C(=O)C1C(=O)Nc2ccccc21` (stereo unspecified), the GTP binding activity (percent of control) is 103%.

Turning to `NC(=O)c1ccc(CN2CCC(Cc3ccccc3)CC2)cc1`, the GTP binding activity (percent of control) was 110%. As for `CC(C)(C)C(=O)NCCCNc1ccc([N+](=O)[O-])cc1`, the GTP binding activity (percent of control) is 94%. As for `C/C(CCc1ccccc1)=N\NC(=O)c1ccc(CN2CCOCC2)cc1`, the GTP binding activity (percent of control) was 103%. On to `CCOc1c(CNCc2ccc(C(=O)O)cc2)cccc1OC`, for which the GTP binding activity (percent of control) was 103%. For the compound `COc1ccccc1-c1nc(SC)n[nH]1`, the GTP binding activity (percent of control) is 97%. For `COCCCNC(=S)NNC(=O)C(O)(c1ccccc1)c1ccccc1`, the GTP binding activity (percent of control) was 109%. For `CN(C)/C=C(/C(=O)c1ccccc1Cl)S(C)(=O)=O`, the GTP binding activity (percent of control) is 104%. Turning to `O=C(O/N=C(/c1ccccc1)c1ccncc1)c1ccccc1[N+](=O)[O-]`, the GTP binding activity (percent of control) is 95%.

As to `COc1ccc(CNC(=O)COC(=O)/C=C/c2ccc(S(=O)(=O)N3CCOCC3)cc2)cc1`, the GTP binding activity (percent of control) was 100%.

In the case of `N#Cc1c(-c2ccc(F)cc2)nc(-c2ccccc2)[nH]c1=O`, the GTP binding activity (percent of control) is 93%. `CCC(C)(C)NC(=O)CN(Cc1cccs1)C(=O)CNS(=O)(=O)c1ccc(F)cc1`: the GTP binding activity (percent of control) is 98%. The result for `COc1cccc(CN(C)CC(=O)Nc2ccccc2C(=O)Nc2ccccc2)c1` reads 105%.

As to `Cc1ccc(/C=N/NC(=O)Cn2ccc(C(F)(F)F)n2)o1`, the GTP binding activity (percent of control) is 105%. `O=C(NNC(=S)NCc1ccco1)C(c1ccccc1)c1ccccc1`: the GTP binding activity (percent of control) is 105%. In the case of `CCN(CC)S(=O)(=O)c1ccc(N(C)CCc2ccc(OC)c(OC)c2)nc1` it was 96%. The result for `Cn1cnnc1SCC(=O)Nc1ccc(N2CCOCC2)cc1` reads 98%. In the case of `N#Cc1c(NC(=O)C2CC(Cl)=CCC2C(=O)O)sc2c1CCCCC2` (stereo unspecified) it was 94%; in that of `O=[N+]([O-])/C(N=Nc1ccccc1)=N\Nc1ccccc1`, 101%. `CCc1ccc(/C=C2\SC(N3CCOCC3)=NC2=O)cc1`: the GTP binding activity (percent of control) is 94%. The result for `Cc1ccc(NC(=O)c2ccc(Oc3ncccn3)cc2)cc1` reads 97%.

With `CCOC(=O)C1(Cc2cccc(OC)c2)CCN(C(C)COC)CC1` (stereo unspecified), the GTP binding activity (percent of control) is 104%. As to `CCOC(=O)C1(CCOc2ccccc2)CCN(C(=O)c2cncs2)CC1`, the GTP binding activity (percent of control) was 93%. Take `COC(=O)c1ccc(NCC(=O)N2CCCCCC2)cc1`: the GTP binding activity (percent of control) is 106%.

As for `Cc1ccc(C2CCN(C(=S)Nc3cccc(Cl)c3)C2)cc1` (stereo unspecified), the GTP binding activity (percent of control) was 101%.

For `COC(=O)CCC(=O)N1CCCC(CO)(Cc2ccccc2)C1` (stereo unspecified), the GTP binding activity (percent of control) was 98%. The result for `O=C(CCC(=O)OCc1ccc(Cl)cc1)Nc1ccccc1` reads 102%; that for `Cc1nnc(SCC(=O)NNC(=O)c2ccc(Cl)cc2)n1CC1CCCO1` (stereo unspecified), 100%.

Regarding `CSc1cccc(NC(=S)N(Cc2ccccc2)Cc2ccccn2)c1`, the GTP binding activity (percent of control) is 104%. Regarding `CCC(C)NC(=O)c1nn(C)c(=O)c2ccccc12` (stereo unspecified), the GTP binding activity (percent of control) is 103%. In the case of `Cc1nc([N+](=O)[O-])c(NCCCO)n1Cc1ccccc1` it was 96%; in that of `CCc1ccc(CN(C)C(=O)CCc2nnc(-c3ccc(-c4ccccc4)cc3)o2)nc1`, 96%; in that of `CNc1nc2c(C)cccn2c(=O)c1C=Nc1ccc(OC)cc1`, 90%. `Clc1cccc(-c2nc(NCC3CCCO3)c3ccccc3n2)c1` (stereo unspecified): the GTP binding activity (percent of control) is 96%. Turning to `Cc1ccc(C(=O)NCC(=O)O)s1`, the GTP binding activity (percent of control) is 95%.

`CCOc1cc(/C=C2/C(=N)N3OC(C)=CC3=NC2=O)ccc1OC`: the GTP binding activity (percent of control) is 93%. The result for `COc1ccc(-c2[nH]ncc2CN(C)Cc2cccnc2)c(F)c1` reads 96%; that for `Cc1ccc(CN2CCN(Cc3ccc(OCCO)cc3)CC2CCO)o1` (stereo unspecified), 104%. As for `CCN(CCn1cccn1)Cc1cn[nH]c1-c1ccc(OC)cc1F`, the GTP binding activity (percent of control) was 97%.

Take `CC1(C)CC(N(Cc2ccccc2)C(=O)Cc2ccccc2)CCO1` (stereo unspecified): the GTP binding activity (percent of control) is 101%. Turning to `Cc1ccc(NC(=S)NC(=O)c2ccc(-c3ccccc3)cc2)c(C)c1`, the GTP binding activity (percent of control) was 100%.

As for `c1ccc2c(c1)OCCOCCOCCO2`, the GTP binding activity (percent of control) is 99%.

`Cc1ccccc1-n1nc(SCC(=O)O)sc1=S`: the GTP binding activity (percent of control) is 99%. Regarding `COc1c(F)c(F)c(C(=O)O)c(Nc2ccccc2C)c1F`, the GTP binding activity (percent of control) was 96%.

Take `CN(C)C(=O)N1CCNCC1`: the GTP binding activity (percent of control) is 106%. For the compound `COc1ccccc1N1CCN(c2ccc([N+](=O)[O-])nc2)CC1`, the GTP binding activity (percent of control) is 104%. As for `Cc1ccc(NC(=O)Cn2c(=O)n(CCC(=O)NC3CCN(Cc4ccccc4)CC3)c(=O)c3ccccc32)cc1`, the GTP binding activity (percent of control) was 102%. Regarding `C=CCN(CC=C)S(=O)(=O)c1ccc(C(=O)Nc2nc3c(s2)CCc2ccccc2-3)cc1`, the GTP binding activity (percent of control) is 27% (active). As for `Cc1cccc(C(=O)OCC(=O)NCC(C)C)c1O`, the GTP binding activity (percent of control) is 96%. As for `CC(C)CNC(=O)/C=C/C(=O)O`, the GTP binding activity (percent of control) was 105%. For `O=C(NCc1ccncc1)NC12CC3CC(CC(C3)C1)C2`, the GTP binding activity (percent of control) is 104%. In the case of `CSc1ncccc1C(=O)NC1CCCCCC1`, the GTP binding activity (percent of control) is 100%. Turning to `CC(=O)c1cccc(NC(=O)[C@@H](NC(N)=O)C(C)C)c1`, the GTP binding activity (percent of control) was 96%. In the case of `Oc1ccc(-c2nncn2-c2ccccc2)cc1` it was 99%.

With `CC1=CC=CN2C1=NC(=O)CC2(C)C(=O)N(CC(=O)NC1CCCC1)c1ccccc1C` (stereo unspecified), the GTP binding activity (percent of control) is 104%. Take `O=C(NNC(=O)C1C2CCC(C2)C1C(=O)O)c1ccc(Cl)cc1` (stereo unspecified): the GTP binding activity (percent of control) is 103%.

In the case of `CC(C)(C)NC(=O)COC(=O)c1cc(Cl)ccc1[N+](=O)[O-]`, the GTP binding activity (percent of control) was 102%. With `CC(OC(=O)CCc1nc(=O)c2ccccc2n1C)C(=O)NCc1ccc2c(c1)OCO2` (stereo unspecified), the GTP binding activity (percent of control) is 97%. For the compound `O=C(C1CCN(C2CCN(Cc3ccc4cc(F)ccc4n3)CC2)CC1)N1CCCC1`, the GTP binding activity (percent of control) was 98%.

Turning to `Cc1cccc(N2CCN(c3ccc(C(N)=O)cc3[N+](=O)[O-])CC2)c1C`, the GTP binding activity (percent of control) is 95%. For `O=C(N/N=C/c1ccc(OCC2COCCO2)cc1)c1ccc(Br)cc1` (stereo unspecified), the GTP binding activity (percent of control) is 108%.

As for `CCOc1ccc(/C=N/Nc2nncc(-c3ccccc3)n2)cc1OC`, the GTP binding activity (percent of control) is 102%. Consider `C/C(=N\Nc1nc(N2CCOCC2)nc(N2CCOCC2)n1)c1ccc([N+](=O)[O-])cc1`, for which the GTP binding activity (percent of control) is 96%. With `COc1cc(NC(=O)COc2ccccc2Cl)ccc1NC(=O)C(C)C`, the GTP binding activity (percent of control) was 98%. In the case of `CN(C)c1nc(N)nc(Cn2nnc(-c3ccc(C(F)(F)F)cc3)n2)n1` it was 104%; in that of `CCCCCC1CCC(c2nnc(SCC(C)=O)o2)CC1` (stereo unspecified), 104%; in that of `COc1ccc(C(=O)NNc2cc(C)nc(NNC(=O)c3ccc(OC)cc3)n2)cc1`, 102%. Turning to `COc1ccc(NS(=O)(=O)c2cc(NC(=O)CC(=O)c3ccc([N+](=O)[O-])cc3)ccc2C)cc1`, the GTP binding activity (percent of control) is 106%. On to `COc1cccc(C(O)Cc2nc3ccccc3n2C)c1OC` (stereo unspecified), for which the GTP binding activity (percent of control) was 96%.

Turning to `COc1cc(OC)cc(-c2nnc(SCC(=O)Nc3ccc(C(=O)O)cc3)s2)c1`, the GTP binding activity (percent of control) was 93%. Take `COC(=O)C(=Nc1ccccc1)/C(C(=O)C(=O)N(C)c1ccccc1)=C(\O)c1ccc(Cl)cc1`: the GTP binding activity (percent of control) was 96%.

Regarding `CC1(C)C2CCC1(C)C(OC(=O)c1ccc(O)cc1)C2` (stereo unspecified), the GTP binding activity (percent of control) is 97%. For `OCC1(Cc2ccccc2C(F)(F)F)CCN(Cc2cccc3cnccc23)CC1`, the GTP binding activity (percent of control) is 96%.

In the case of `Fc1cc(Br)ccc1NC(=S)Nc1cccnc1`, the GTP binding activity (percent of control) is 104%. On to `O=C1CS(=O)CN1c1ccc(Oc2ccccc2)cc1` (stereo unspecified), for which the GTP binding activity (percent of control) is 93%.
